Compounds with a hit are over-represented: about 4.6% of the library has one in this group of screens.
D1 potentiator – potentiators of human D1 dopamine receptor | P21728 | HEK293 TREx D1 cells, calcium flux, dopamine EC20 potentiation | potentiation, % at 10 µM | hit rate 0.036% among 360,000 | AID 504651; in the data active = potentiation above about 30%; also: 0% is about no effect
Target sequence (P21728 whole entry, looked up): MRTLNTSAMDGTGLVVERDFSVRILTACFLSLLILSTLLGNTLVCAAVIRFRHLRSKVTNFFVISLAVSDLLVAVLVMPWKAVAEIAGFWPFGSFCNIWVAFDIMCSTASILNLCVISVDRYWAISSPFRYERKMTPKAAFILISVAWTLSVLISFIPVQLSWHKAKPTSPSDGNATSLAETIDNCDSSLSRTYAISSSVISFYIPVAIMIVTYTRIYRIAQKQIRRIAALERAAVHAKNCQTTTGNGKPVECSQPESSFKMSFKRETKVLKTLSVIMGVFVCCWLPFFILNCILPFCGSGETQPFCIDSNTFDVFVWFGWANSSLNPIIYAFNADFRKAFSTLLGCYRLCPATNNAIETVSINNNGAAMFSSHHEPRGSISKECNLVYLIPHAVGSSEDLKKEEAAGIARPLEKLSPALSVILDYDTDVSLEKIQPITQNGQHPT
D1 antag – antagonists of human D1 dopamine receptor; HEK293 TREx D1 cells, calcium flux, dopamine EC80; stronger effect = lower value; P21728; activity change, negative = inhibition, % at 10 µM; AID 504652; hit rate 3.2% among 360,000; in the data active = activity change below about -30%; also: % is scaled to controls: 0 for no effect and ±100 for the full control effect
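Allosteric or orthosteric antagonism assessed as attenuation of the calcium response to EC80 dopamine, added 180 s after compound, in induced HEK293 Trex D1 cells loaded with no-wash calcium dye.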
D1 agonist – agonists of human D1 dopamine receptor; P21728; HEK293 T-REx D1 cells, calcium flux, agonist mode; activation, % at 2 µM; hit rate 1% among 360,000; also: 0% is about no effect
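Agonism was scored from calcium flux recorded over 180 s (1 read/s) after pintool compound addition, following a 10-cycle baseline. Cells were inducible force-coupled HEK293 TREx D1, plated overnight at 30 C and loaded with no-wash calcium dye.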
TRHR agonist – agonists of human TRH receptor. P34981. TRHR cells, calcium flux fluo-8, FDSS agonist mode. hit rate 0.18% among 360,000. activation, % at 2 µM. AID 493084; also: 0% is about no effect
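Steps: seed TRHR cells overnight; add fluo-8 no-wash Ca dye, RT 30 min–1.5 h; record 10 s baseline; pin-transfer compounds; monitor fluorescence 1 cycle/s for the agonist window. Calcium increases flag candidate agonists.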
TRHR PAM – allosteric enhancers of human TRH receptor; P34981; TRHR cells, fluo-8 calcium fluorescence, EC20 TRH enhancement; enhancement, % at 2 µM; hit rate 0.66% among 360,000; AID 493056; in the data active = enhancement above about 30%; also: 0% is about no effect
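Enhancer read-out: after compound pinning and an initial kinetic agonist-mode read, an EC20 of TRH (10 nM final) was injected and fluo-8 calcium signal (Ex 480/Em 530) followed at 1 s/cycle for 100 cycles in TRHR-expressing cells.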
* = called active by the depositor. Rule as the data show it, unless noted: active = activation above about 30%; inactive = the rest.

SMILES	D1 potentiator	D1 antag	D1 agonist	TRHR agonist	TRHR PAM
CCN1CCCC1CNC(=O)c1ccc(CS(=O)(=O)c2ccccc2C)o1 (stereo unspecified)	8	7	0	0	31*
Cc1cccc(-n2c(O)c(/C=N/NC(=O)c3ccccc3Cl)c3ccccc3c2=O)n1	-3	1	8	5	15
CN(CCOc1ccc(Cl)cc1)C(=O)C1CCN(C(=O)c2ccc(F)cc2)CC1	-12	-33*	13	1	18
CCS(=O)(=O)N1CCN(S(=O)(=O)c2ccc3ccccc3c2)CC1	1	-4	6	0	12
CCOc1ccccc1OCC(=O)Nc1ccc(OC)c(S(=O)(=O)N2CCCCC2)c1	0	-11	-1	0	1
COc1ccc(/C=N/NC(=O)c2cccc(C(=O)N/N=C/c3ccc(OC)cc3)n2)cc1	1	-10	0	0	6
CCCC1(C(=O)OCC)NC(c2ccc(O)cc2)C2C(=O)N(c3ccc4c(c3)OCCO4)C(=O)C21 (stereo unspecified)	-1	-3	4	1	0
CCCC(=O)c1ccc(N2CCN(C(=O)c3cccs3)CC2)c(F)c1	-4	-12	3	0	7
O=C(Cn1nc(C(F)(F)F)c2c1CCCCC2)N1CCOCC1	1	-5	6	0	1
COc1ccc(C2=NN(S(C)(=O)=O)C(c3ccc4nccnc4c3)C2)cc1 (stereo unspecified)	-6	-19	1	0	1
COc1ccc(C)cc1NC(=O)CSc1nc2scc(C)c2c(=O)[nH]1	5	-31*	11	2	5
CC(Oc1ccc2ccc(=O)oc2c1)C(=O)NC1CC(C)(C)NC(C)(C)C1 (stereo unspecified)	-6	-9	3	1	12
CCn1c(SCC(=O)Nc2sc(C)c(C)c2C#N)nnc1C(C)C	-3	11	1	-1	31*
CC(=O)c1cccc(NC(=O)COC(=O)COc2ccccc2C)c1	-2	-24	6	0	-9
COc1ccc(C2CC(c3ccccc3)=NN2C(=O)COC(=O)c2cc(S(=O)(=O)N3CCOCC3)ccc2Cl)cc1 (stereo unspecified)	0	-14	9	1	40*
Cc1nc(NNC(=O)c2ccc([N+](=O)[O-])cc2)cc(-c2ccccc2)n1	-7	-4	14	-1	0
Cc1cccc(-n2c(SCC(=O)Nc3ccc4c(c3)OCO4)nnc2-c2ccoc2C)c1	1	5	6	0	-6
Cc1ccc2c(nc3s/c(=C\c4ccc(-c5ccccc5C(=O)O)o4)c(=O)n32)c1C	-3	-5	191*	54*	9
COc1cc(Cn2c(-c3ccc(O)c(OC)c3)nc3ccccc32)ccc1O	-3	-15	1	0	0
NC(=O)c1ccc(NC(=O)CSc2nnc(C3CCCCC3)n2N)cc1	2	12	2	0	-8
COC(=O)c1ccc(CN(c2ccccn2)S(=O)(=O)c2ccccc2)cc1	-9	-36*	5	-2	-2
CC(=O)N1N=C(c2cccc(NS(=O)(=O)c3ccc(C)cc3)c2)CC1c1ccco1 (stereo unspecified)	-4	-14	12	0	3
O=C(N1CCOCC1)N1CCC(n2nnc3cc(F)ccc32)CC1	4	8	1	0	5
CN(C)CCNC(NC(=O)c1cccs1)C(Cl)(Cl)Cl (stereo unspecified)	3	-17	4	0	2
COc1ccccc1NC(=O)CSc1ncc2c(n1)-c1cc(Cl)ccc1N(Cc1ccccc1)S2(=O)=O	-7	-33*	7	2	-5
SMILES	D1 potentiator	D1 antag	D1 agonist	TRHR agonist	TRHR PAM
O=C(COc1ccc(C(=O)c2ccccc2)cc1)NC1CCCCC1	-3	-31*	13	0	-2
COc1cc2cc(CNc3ccccc3)c(=O)n(CC(=O)Nc3ccccc3)c2cc1OC	2	7	37*	5	-3
COc1cc(CNCc2ccccn2)ccc1OCc1c(Cl)cccc1Cl	3	5	41*	0	6
CCOCc1c(C(=O)N2CCN(CCOc3ccc(Cl)cc3)CC2)oc2ccccc12	3	-13	6	0	-5
O=C(C[n+]1cc(-c2ccc(Cl)c(Cl)c2)n2c1CCC2)N1c2ccccc2Sc2ccccc21	-7	-39*	1	-1	-7
CCCCN(C)C(=O)c1ccc2c(=O)n3nc(Nc4cc(C)ccc4C)sc3nc2c1	-4	-68*	3	-1	15
FC(F)(F)c1cnc(Nc2ccc(N3CCOCC3)cc2)c(Cl)c1	-2	7	0	0	11
Nc1nc(C(F)(F)F)c(Br)c(=O)n1N	-5	-30*	1	1	-24
N#Cc1c(-c2ccccc2Cl)c2c([nH]c1=O)-c1ccccc1OC2	7	13	0	-2	2
O=C(Cn1ncc2c(Cl)cccc21)NCc1cccc(F)c1	-4	-81*	0	-1	4
CCOc1ccccc1N(CC(=O)Nc1ccc(S(=O)(=O)N2CCOCC2)cc1)S(=O)(=O)c1ccc(Cl)cc1	-1	-4	1	0	-2
Cc1ccc(S(=O)(=O)N(C)CC(=O)Nc2ccc3c(c2)OCO3)cc1	2	10	1	-1	0
COc1ccc(Nc2c3c(nc4ccccc24)CCC3)cc1	-11	-26	8	1	4
O=C(c1cnc2sccn2c1=O)N1CCCc2ccccc21	-8	13	4	0	-6
CC(C)(C)CC(=O)Nc1nnc(SCC(=O)Nc2ccccc2F)s1	-7	-40*	1	-1	-3
Cc1c(C(=O)OC2CCCCCC2)[nH]c2c1C(=O)CC(c1ccc(N(C)C)cc1)C2 (stereo unspecified)	1	3	3	-1	0
COc1cc(C(=O)Nc2ccc3c(c2)Cc2cc(NC(=O)c4cc(OC)c(OC)c(OC)c4)ccc2-3)cc(OC)c1OC	1	-17	0	-1	13
COc1ccc(C[C@H]2CN3C(=NC[C@@H]3Cc3ccc(O)cc3)N2C[C@H](C)NC(=O)c2ccc(C)c(Br)c2)cc1	-9	-42*	2	-1	-6
Cn1cc([C@@H]2C[C@H]3CN(Cc4cccc(Cl)c4)C(=O)[C@]34CCCN24)c(-c2ccccc2)n1	-4	-31*	17	-1	4
CCc1ccc(Nc2nc3ccccc3nc2NS(=O)(=O)c2ccccc2)cc1	-5	-49*	17	0	-2
O=C(CN1C(=O)/C(=C\c2cccc(Cl)c2)Sc2ccccc21)NCCCN1CCOCC1	-17	-84*	53*	-1	1
CCOP(=O)(c1ccccc1)c1nc(-c2ccc(F)cc2)oc1N1CCCCC1 (stereo unspecified)	-4	4	33*	2	0
O=C(COc1ccc(C(=S)N2CCOCC2)cc1Cl)Nc1ccccc1Cl	-3	14	8	1	34*
O=C(Nc1ccccc1)c1cc(N2CCOCC2)nc2ccccc12	0	-55*	1	0	1

Screens deposited in PubChem by National Center for Advancing Translational Sciences (NCATS).
